Here are results for 37 compounds from PubChem BioAssay (Tox21).

Inconclusive results are not listed. Where a call stands in place of a potency, no number is given. Activity calls are given as the source filed them. Unless noted, the call rests on the fitted dose curve; in most records, active means well fitted curve in the direction sought with a large enough effect in the repeat runs; inconclusive means weak or mixed curves; inactive means no such curve, though single readings can be large; an effect the other way counts as inactive or inconclusive.

Bile acid receptor (Homo sapiens), sequence (Q96RI1 whole entry, looked up): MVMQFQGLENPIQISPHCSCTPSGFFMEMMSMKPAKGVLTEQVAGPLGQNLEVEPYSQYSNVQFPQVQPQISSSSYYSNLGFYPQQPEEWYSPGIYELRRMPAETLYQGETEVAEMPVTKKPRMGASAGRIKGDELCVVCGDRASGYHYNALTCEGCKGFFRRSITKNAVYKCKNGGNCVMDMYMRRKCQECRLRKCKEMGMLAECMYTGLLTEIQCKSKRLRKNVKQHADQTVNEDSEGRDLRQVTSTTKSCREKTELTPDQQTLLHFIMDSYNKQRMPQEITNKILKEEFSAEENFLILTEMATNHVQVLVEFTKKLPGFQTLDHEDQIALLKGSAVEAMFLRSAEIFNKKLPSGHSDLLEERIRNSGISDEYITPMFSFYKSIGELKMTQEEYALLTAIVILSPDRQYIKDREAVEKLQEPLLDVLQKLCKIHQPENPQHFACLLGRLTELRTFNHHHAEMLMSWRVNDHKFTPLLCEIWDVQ
Peroxisome proliferator-activated receptor delta (Homo sapiens), sequence (Q03181 whole entry, looked up): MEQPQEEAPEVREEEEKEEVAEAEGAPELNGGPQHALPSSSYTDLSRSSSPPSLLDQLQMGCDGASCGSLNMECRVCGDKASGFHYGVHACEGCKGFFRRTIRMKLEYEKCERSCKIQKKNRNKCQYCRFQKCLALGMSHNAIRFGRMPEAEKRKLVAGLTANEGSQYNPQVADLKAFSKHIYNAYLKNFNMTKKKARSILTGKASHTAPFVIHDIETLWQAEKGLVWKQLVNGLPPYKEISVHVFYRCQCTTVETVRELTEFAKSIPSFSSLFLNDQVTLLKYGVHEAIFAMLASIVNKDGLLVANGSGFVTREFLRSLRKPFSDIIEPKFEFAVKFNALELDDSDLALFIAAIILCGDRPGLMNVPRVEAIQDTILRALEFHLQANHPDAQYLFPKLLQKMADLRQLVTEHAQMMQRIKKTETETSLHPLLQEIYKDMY

Tested on in the first test: not listed separately
In words: qHTS assay to identify small molecule antagonists of the peroxisome proliferator-activated receptor delta (PPARd) signaling pathway - cell viability counter screen (AID 743213). Further: nearly all actives have a fitted effect of over 50% in size. Conditions: PPARd-bla HEK293H viability, CellTiter-Glo luminescence, 17 h; series mostly up to 62 µM. In a few lines:
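Same-well viability: cells pre-incubated 5 h, dosed with compound plus 300 nM L165041, kept 17 h at 37 C, FRET substrate 2 h RT, then CellTiter-Glo 30 min RT and luminescence.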
For orientation: In qHTS, concentration-response curves come from the screen itself.
Consider `CC1=CCC(C(C)C)=CC1`, for which the compound was called inactive.
Same read-out and setting: the same measure for `COc1ccc(-c2cc(=O)c3c(O)cc(O[C@@H]4O[C@H](CO[C@@H]5O[C@@H](C)[C@H](O)[C@@H](O)[C@H]5O)[C@@H](O)[C@H](O)[C@H]4O)cc3o2)cc1O`: “inactive”; for `COC(=O)[C@@H]1[C@H]2C[C@H]3c4[nH]c5ccccc5c4CCN3C[C@@H]2CC[C@@H]1O`: “inactive”; for `Cc1cccc(OCC(O)CNC(C)(C)C)c1C` (configuration not stated): “inactive”.
On the same count and under the same terms, the same measure for `CC(C)(C)c1n[nH]c(=S)n(N)c1=O`: “inactive”.
In the case of `C=C(C)C1CCC(C)(O)CC1` (configuration not stated), the result was inactive.
For `CC(CO)c1ccccc1` (configuration not stated), the compound was called inactive.
Regarding `O=C1O[C@@H]2[C@@H](O)[C@H](O)O[C@@H]2[C@H]1O`, the compound was called inactive.
As for `Cc1ccccc1C(=O)Nc1ccc(C(=O)N2CCCC(N(C)C)c3ccccc32)cc1` (configuration not stated), the compound was called inactive.
In the case of `CC(=O)N[C@@H](CCC(=O)O)C(=O)O`, the call was inactive.
The same measure, in the same setting: the same measure for `Cc1ccc(C=O)cc1C`: “inactive”.
Take `CC1=C(C(=O)O)N2C(=O)[C@@H](NC(=O)[C@H](N)c3ccc(O)cc3)[C@H]2SC1`: the compound was called inactive.
Still for that read-out and setting: the value for `CC(COC(C)(C)C)OCCCO` (configuration not stated) was “inactive”.
The same measure, in the same setting: the same measure for `O=C(O)c1cc(Cl)cc([N+](=O)[O-])c1Cl`: “inactive”.
In the case of `O=C(CCNNC(=O)c1ccncc1)NCc1ccccc1`, the compound was classed as inactive.
For the compound `COc1cc(NS(=O)(=O)c2ccc(N)cc2)nc(OC)n1`, the result was inactive.
As for `O=C(NCC(O)CO)c1c(I)c(C(=O)NCC(O)CO)c(I)c(N(CCO)C(=O)CO)c1I` (configuration not stated), the compound was classed as inactive.
On the same count and under the same terms, the value for `CCOC(=O)[C@H](CCc1ccccc1)N[C@@H](C)C(=O)N1C(=O)N(C)C[C@H]1C(=O)O` was “inactive”.
For the compound `Cc1cc(Cl)c(C)cc1Cl`, the compound was called inactive.
Same read-out and setting: the value for `O=S(=O)(O)CCN1CCN(CCO)CC1` was “inactive”; that for `c1ccc2nccnc2c1` was “inactive”.
Same read-out and setting: the same measure for `CCCCCCCCCCl`: “inactive”; for `CCC(C)(CCC(C)C)C(=O)O` (configuration not stated): “inactive”.
On the same count and under the same terms, the same measure for `O=C(NCCc1c[nH]c2ccccc12)c1cccnc1`: “inactive”.
With `CCN(CC)CC(=O)Nc1c(C)cccc1C`, the compound was called inactive.
Take `CCOCCOC(=O)/C=C/c1ccc(OC)cc1`: the outcome was inactive.
`CN1CCN(CC(=O)N2c3ccccc3C(=O)Nc3cccnc32)CC1`: the viability change, negative = cytotoxic is 18.4% [at 6.26 µM] (inactive).
For `FC(F)(F)c1ccccc1-n1ccnc1`, the call was inactive.
Take `CCC(CC)CO`: the call was inactive.
The same measure, in the same setting: the same measure for `COc1cc2c(cc1OC)[C@@H]1CC(=O)[C@@H](CC(C)C)CN1CC2`: “inactive”; for `Cc1cccc(C)c1OCC(C)N` (configuration not stated): “inactive”.
Consider `C=Cc1ccccn1`, for which the result was inactive.
As for `CC(=O)Nc1ccc(S(=O)(=O)Cl)cc1`, the outcome was inactive.
On the same count and under the same terms, the value for `Nc1ccc2cc(S(=O)(=O)O)cc(O)c2c1` was “inactive”; that for `CCC(C)NC(N)=O` (configuration not stated) was “inactive”; that for `Nc1ncnc(Nc2ccccc2)n1` was “inactive”.
Turning to `COC(=O)C1CC(=O)C(C(=O)OC)CC1=O` (configuration not stated), the viability change, negative = cytotoxic was -19.8% [at 6.26 µM] (inactive).

The target in another test is Peroxisome proliferator-activated receptor delta (Homo sapiens) (UniProt Q03181). Nature of the test: qHTS assay to identify small molecule antagonists of the peroxisome proliferator-activated receptor delta (PPARd) signaling pathway (AID 743215; active means well fitted inhibition curve with a large enough effect in the signal ratio in the repeat runs, not every such curve was filed as active; the % refers to the signal ratio;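 further: cells stimulated with agonist L165041 at 300 nM final during compound exposure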). Conditions: HEK293H PPARd-UAS-bla, beta-lactamase FRET ratio, antagonist, 17 h; series mostly up to 62 µM. In a few lines:
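Here, a reporter line (HEK293H, beta-lactamase under a UAS) measures PPARd signaling. Compounds are tested against agonist L165041 at 300 nM final concentration over 17 h at 37 C, with fluorescence read after substrate.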
Turning to `COc1ccc(-c2cc(=O)c3c(O)cc(O[C@@H]4O[C@H](CO[C@@H]5O[C@@H](C)[C@H](O)[C@@H](O)[C@H]5O)[C@@H](O)[C@H](O)[C@H]4O)cc3o2)cc1O`, the result was inactive.
The same measure, in the same setting: the same measure for `C=C(C)C1CCC(C)(O)CC1` (configuration not stated): “inactive”; for `COc1cc(NS(=O)(=O)c2ccc(N)cc2)nc(OC)n1`: “inactive”; for `CCOC(=O)[C@H](CCc1ccccc1)N[C@@H](C)C(=O)N1C(=O)N(C)C[C@H]1C(=O)O`: “inactive”.
For `CCC(C)(CCC(C)C)C(=O)O` (configuration not stated), the outcome was inactive.
Turning to `CN1CCN(CC(=O)N2c3ccccc3C(=O)Nc3cccnc32)CC1`, the ratio activity, negative = inhibition was 1.31% [at 6.26 µM] (inactive).
Turning to `FC(F)(F)c1ccccc1-n1ccnc1`, the outcome was inactive.
Regarding `CCC(CC)CO`, the outcome was inactive.
Still for that read-out and setting: the same measure for `COc1cc2c(cc1OC)[C@@H]1CC(=O)[C@@H](CC(C)C)CN1CC2`: “inactive”.
As to `C=Cc1ccccn1`, the result was inactive.
As to `CC(=O)Nc1ccc(S(=O)(=O)Cl)cc1`, the outcome was inactive.
The same measure, in the same setting: the same measure for `CCC(C)NC(N)=O` (configuration not stated): “inactive”; for `Nc1ncnc(Nc2ccccc2)n1`: “inactive”.
As to `COC(=O)C1CC(=O)C(C(=O)OC)CC1=O` (configuration not stated), the ratio activity, negative = inhibition is -19.7% [at 6.26 µM] (inactive).

The next test addresses Bile acid receptor (Homo sapiens) (UniProt Q96RI1). Nature of the test: qHTS assay to identify small molecule antagonists of the farnesoid-X-receptor (FXR) signaling pathway (AID 743217; active means well fitted inhibition curve with a large enough effect in the signal ratio in the repeat runs, not every such curve was filed as active; the % refers to the signal ratio). Conditions: HEK293T FXR-UAS-bla, beta-lactamase ratio, CDCA-stimulated, 16 h; series mostly up to 62.6 µM. The procedure, abridged: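 Test compounds are pin-transferred onto FXR-bla HEK 293T cells, then chenodeoxycholic acid is added at 50 uM final. After 16 h at 37 °C, LiveBLAzer B/G substrate is applied for 2 h at room temperature and fluorescence read.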
For the compound `O=C1O[C@@H]2[C@@H](O)[C@H](O)O[C@@H]2[C@H]1O`, the Potency result was “inactive”.
Regarding `Cc1ccc(C=O)cc1C`, the Potency entry was “inactive”.
Still for that read-out and setting: the same measure for `CC1=C(C(=O)O)N2C(=O)[C@@H](NC(=O)[C@H](N)c3ccc(O)cc3)[C@H]2SC1`: “inactive”; for `CC(COC(C)(C)C)OCCCO` (configuration not stated): “inactive”; for `O=C(O)c1cc(Cl)cc([N+](=O)[O-])c1Cl`: “inactive”.
The same measure, in the same setting: the same measure for `O=C(CCNNC(=O)c1ccncc1)NCc1ccccc1`: “inactive”; for `O=C(NCC(O)CO)c1c(I)c(C(=O)NCC(O)CO)c(I)c(N(CCO)C(=O)CO)c1I` (configuration not stated): “inactive”; for `O=S(=O)(O)CCN1CCN(CCO)CC1`: “inactive”.
As to `c1ccc2nccnc2c1`, the Potency entry is “inactive”.
The same measure, in the same setting: the same measure for `CCCCCCCCCCl`: “inactive”; for `O=C(NCCc1c[nH]c2ccccc12)c1cccnc1`: “inactive”.
The same measure, in the same setting: the value for `CCN(CC)CC(=O)Nc1c(C)cccc1C` was “inactive”; that for `CCOCCOC(=O)/C=C/c1ccc(OC)cc1` was “inactive”.
Regarding `Cc1cccc(C)c1OCC(C)N` (configuration not stated), the Potency result is “inactive”.
Same read-out and setting: the same measure for `Nc1ccc2cc(S(=O)(=O)O)cc(O)c2c1`: “inactive”.

Tested on in a further test: not listed separately
In words: qHTS assay to identify small molecule agonists of the farnesoid-X-receptor (FXR) signaling pathway - cell viability counter screen (AID 743218). Further: nearly all actives have a fitted effect of over 45% in size. Conditions: FXR-bla HEK293T viability, CellTiter-Glo luminescence, 16 h; series mostly up to 62.6 µM. The procedure, abridged: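 Quantitative HTS counter screen measuring ATP-based viability via CellTiter-Glo luminescence in HEK 293T cells carrying a UAS-driven beta-lactamase reporter, after 16 h compound exposure at 37 C.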
Consider `CC1=CCC(C(C)C)=CC1`, for which the Potency entry was “inactive”.
The same measure, in the same setting: the same measure for `COc1ccc(-c2cc(=O)c3c(O)cc(O[C@@H]4O[C@H](CO[C@@H]5O[C@@H](C)[C@H](O)[C@@H](O)[C@H]5O)[C@@H](O)[C@H](O)[C@H]4O)cc3o2)cc1O`: “inactive”; for `COC(=O)[C@@H]1[C@H]2C[C@H]3c4[nH]c5ccccc5c4CCN3C[C@@H]2CC[C@@H]1O`: “inactive”.
Take `Cc1cccc(OCC(O)CNC(C)(C)C)c1C` (configuration not stated): the Potency entry was “inactive”.
For the compound `CC(C)(C)c1n[nH]c(=S)n(N)c1=O`, the Potency entry is “inactive”.
The same measure, in the same setting: the same measure for `C=C(C)C1CCC(C)(O)CC1` (configuration not stated): “inactive”; for `CC(CO)c1ccccc1` (configuration not stated): “inactive”.
As for `O=C1O[C@@H]2[C@@H](O)[C@H](O)O[C@@H]2[C@H]1O`, the Potency result was “inactive”.
Same read-out and setting: the same measure for `Cc1ccccc1C(=O)Nc1ccc(C(=O)N2CCCC(N(C)C)c3ccccc32)cc1` (configuration not stated): “inactive”; for `CC(=O)N[C@@H](CCC(=O)O)C(=O)O`: “inactive”; for `CC1=C(C(=O)O)N2C(=O)[C@@H](NC(=O)[C@H](N)c3ccc(O)cc3)[C@H]2SC1`: “inactive”.
Same read-out and setting: the same measure for `CC(COC(C)(C)C)OCCCO` (configuration not stated): “inactive”.
Regarding `O=C(O)c1cc(Cl)cc([N+](=O)[O-])c1Cl`, the Potency entry is “inactive”.
On to `O=C(CCNNC(=O)c1ccncc1)NCc1ccccc1`, for which the Potency entry was “inactive”.
On to `Cc1cc(Cl)c(C)cc1Cl`, for which the Potency result was “inactive”.
For the compound `O=S(=O)(O)CCN1CCN(CCO)CC1`, the Potency entry was “inactive”.
On the same count and under the same terms, the value for `CCCCCCCCCCl` was “inactive”.
Same read-out and setting: the same measure for `CCC(C)(CCC(C)C)C(=O)O` (configuration not stated): “inactive”.
`O=C(NCCc1c[nH]c2ccccc12)c1cccnc1`: the Potency result is “inactive”.
Same read-out and setting: the same measure for `CCOCCOC(=O)/C=C/c1ccc(OC)cc1`: “inactive”.
As for `CN1CCN(CC(=O)N2c3ccccc3C(=O)Nc3cccnc32)CC1`, the viability change, negative = cytotoxic was 9.72% [at 5.95 µM] (inactive).
Regarding `Cc1cccc(C)c1OCC(C)N` (configuration not stated), the Potency entry is “inactive”.
On the same count and under the same terms, the value for `C=Cc1ccccn1` was “inactive”; that for `CC(=O)Nc1ccc(S(=O)(=O)Cl)cc1` was “inactive”; that for `CCC(C)NC(N)=O` (configuration not stated) was “inactive”.
Still for that read-out and setting: the same measure for `Nc1ncnc(Nc2ccccc2)n1`: “inactive”.
